Results: publication PMC4336329 (PLoS ONE, 2015)
In all, about 310,000 compounds went through this assay and about 14,000 (4.5%) showed an effect of 50% or more. Effects have a minus sign here. The list comes from a sample in which strong results are over-represented; it also holds similar structures and randomly drawn compounds.

molecular target: human ether-à-go-go-related gene (hERG) potassium channel (human, UniProt Q12809); experiment: primary screen, population patch clamp on CHO cells stably expressing hERG; higher = less effect of the substance
Sequence (Q12809 whole entry, looked up): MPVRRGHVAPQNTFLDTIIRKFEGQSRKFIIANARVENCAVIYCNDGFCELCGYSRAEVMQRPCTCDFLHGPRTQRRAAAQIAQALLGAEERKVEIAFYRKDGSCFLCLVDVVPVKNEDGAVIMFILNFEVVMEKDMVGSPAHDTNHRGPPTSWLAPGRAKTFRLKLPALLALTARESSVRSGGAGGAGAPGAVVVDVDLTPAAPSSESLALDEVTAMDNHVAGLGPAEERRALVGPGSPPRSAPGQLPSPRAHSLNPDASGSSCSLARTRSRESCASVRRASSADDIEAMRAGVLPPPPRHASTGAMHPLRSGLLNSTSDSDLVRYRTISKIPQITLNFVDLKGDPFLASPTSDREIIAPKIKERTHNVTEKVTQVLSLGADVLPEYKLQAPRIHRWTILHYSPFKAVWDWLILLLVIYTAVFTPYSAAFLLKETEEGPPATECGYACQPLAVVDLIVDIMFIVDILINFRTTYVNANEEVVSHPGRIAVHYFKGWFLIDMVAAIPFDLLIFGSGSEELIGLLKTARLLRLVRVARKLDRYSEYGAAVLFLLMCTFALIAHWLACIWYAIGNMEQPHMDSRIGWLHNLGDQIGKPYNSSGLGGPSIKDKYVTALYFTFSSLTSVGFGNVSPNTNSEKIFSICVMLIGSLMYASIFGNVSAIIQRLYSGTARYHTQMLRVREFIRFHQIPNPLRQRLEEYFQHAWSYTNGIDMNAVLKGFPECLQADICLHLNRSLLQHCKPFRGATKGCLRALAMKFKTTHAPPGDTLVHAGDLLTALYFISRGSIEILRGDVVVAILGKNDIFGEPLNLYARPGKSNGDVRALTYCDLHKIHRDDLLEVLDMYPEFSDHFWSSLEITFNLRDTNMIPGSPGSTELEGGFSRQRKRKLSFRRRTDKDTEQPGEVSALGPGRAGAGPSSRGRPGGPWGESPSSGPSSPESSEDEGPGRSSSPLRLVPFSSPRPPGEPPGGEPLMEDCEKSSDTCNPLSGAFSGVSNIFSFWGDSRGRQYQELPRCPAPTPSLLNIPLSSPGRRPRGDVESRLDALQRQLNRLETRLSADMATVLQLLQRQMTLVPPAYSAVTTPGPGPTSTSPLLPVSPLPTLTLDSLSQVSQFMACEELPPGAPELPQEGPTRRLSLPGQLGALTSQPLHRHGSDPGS
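Note: peak tail current of the secondary pulse compared with the same well before compound.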

| SMILES | hERG current change (%, negative = inhibition) at 10uM |
| --- | --- |
| COc1ccc(C(=O)NCC(=O)NCC(=O)OCC(=O)c2ccc(Br)cc2)cc1 | 15.3% |
| O=C(Nc1ccc(-c2nc3ccccc3s2)cc1)C1=COCCO1 | 22.2% |
| N#C/C(=N\Nc1ccccc1[N+](=O)[O-])C(=N)N1CCCCC1 | 33.8% |
| O=c1c2cc(NC(=S)N3CCC(N4CCCCC4)CC3)ccc2nc2n1CCCCC2 | -3.94% |
| COc1ccc(CCN2C(=O)CC(N3CCN(C/C=C/c4ccccc4)CC3)C2=O)cc1OC (centres unmarked) | -43.9% |
| O=C(Nc1cc([N+](=O)[O-])ccc1C(=O)NCCN1CCOCC1)c1ccccc1 | -44.9% |
| NNC(=O)C1CC1c1ccc(Cl)cc1 (centres unmarked) | 9.11% |
| COc1ccccc1C(=O)Nc1ccnn1C1CCN(Cc2cnn(C)c2)CC1 | -55.6% |
| Cc1cccc(Nc2cc(C)nc3ccccc23)c1.Cl | -65.4% |
| CCCCCNc1nc(N2CCCC2)c2c(c1C#N)CCN(C)C2 | -72.8% |
| COc1ccc2[nH]c(=O)c(CN(CCCN(C)C)C(=O)Nc3ccccc3)cc2c1 | -29.2% |
| CCN(C(=O)CN1CCN(c2cccc(C(F)(F)F)c2)CC1)c1c(N)n(Cc2ccccc2)c(=O)[nH]c1=O | -20.3% |
| CNC(=O)C(C)N1c2cccc3cccc(c23)S1(=O)=O (centres unmarked) | 22.3% |
| C=C(C)CCC(C)N1CCC(n2nccc2NC(=O)CCCc2ccccc2)CC1 (centres unmarked) | -74.2% |
| Cl.O=C(NCCN1CCN(c2ccccc2)CC1)c1cccc(Cl)c1 | -54.2% |
| Cc1ccc(CNC(=O)Nc2ccccc2)n1C | 12.3% |
| O=c1c2ccccc2[nH]c(=S)n1CCCN1CCN(c2ccccc2F)CC1 | -2.57% |
| Oc1c(C(c2cccs2)N2CCN(c3ccccc3)CC2)ccc2cccnc12 (centres unmarked) | 7.17% |
| O=C(c1cccc(S(=O)(=O)Nc2ccccc2F)c1)N1CCN(c2ccccc2F)CC1 | -21.5% |
| CCOC(=O)C1(Cc2ccccc2)CCCN(Cc2ccc(OCC)c(CO)c2)C1 (centres unmarked) | -52.3% |
| CC(C)n1c(N2CCN(C(=O)Nc3ccc(Cl)cc3)CC2)nc2ccccc21 | -36.3% |
| CNC(=O)NC(=O)CSc1nnc(-c2ccco2)n1Cc1ccccc1 | -8.53% |

| SMILES | hERG current change (%, negative = inhibition) at 10uM |
| --- | --- |
| Cc1cccc(-c2ccc3ncnc(NCc4cccs4)c3c2)c1 | -8.55% |
| C=CCc1c(C)nc2c(-c3ccccc3)cnn2c1N1CCOCC1 | 12.3% |
| CCCCn1c(=O)[nH]c(=O)c2c1nc(-c1ccc(-c3ccc(F)cc3)o1)n2C | -55% |
| O=C(CCS(=O)(=O)c1cccc2nonc12)Nc1cccc2c1CCCC2 | 4.5% |
| O=C1Nc2ccc(Br)cc2C(c2ccc(Cl)cc2)=NC1O (centres unmarked) | -56.5% |
| CC(Oc1ccccc1)C(=O)NC1C(=O)N2C1SC(C)(C)C2C(=O)[O-].[K+] (centres unmarked) | 35.9% |
| O=C(Nc1cc(Cl)ccc1-n1cncn1)c1cc(S(=O)(=O)N2CCOCC2)ccc1F | -34.7% |
| O=C(NC1CCN(Cc2ccc3ccccc3c2)CC1)c1ccccc1 | -66.3% |
| CC(C)OCC(O)CN1CCN(CC(O)COc2ccc3c(c2)OCO3)CC1 (centres unmarked) | -33.3% |
| COc1ccc(CCn2nnnc2C(c2ccc(Cl)cc2)N2CCN(C)CC2)cc1OC.Cl (centres unmarked) | -11.6% |
| C=CCn1c(SCc2ccc([N+](=O)[O-])cc2)nnc1C(C)NC(=O)c1ccccc1 (centres unmarked) | -54.5% |
| Cc1ccc(Cl)cc1NC(=O)CNCC(c1ccccc1)N(C)C.O=C(O)C(=O)O (centres unmarked) | -30.3% |
| Cn1cnc2c1c(=O)n(CC(O)CO)c(=O)n2C (centres unmarked) | 23% |
| Cc1ccc(NN2C(=O)C=C(c3ccc(Cl)cc3)C2=O)cc1 | 13.9% |
| COc1ccc(NC(=O)CSc2nnc(C3CCCCC3)n2N)cc1OC | 21.9% |
| CCCN1Cc2cccc(C(=O)NC(CC(=O)OCC)c3ccc(OCC)c(OC)c3)c2C1=O (centres unmarked) | -31.2% |
| COc1ccc(CNC2CC(=O)N(C)C2=O)cc1 (centres unmarked) | 13.6% |
| CCCC(=O)Nc1cccc(NC(=O)c2cccc([N+](=O)[O-])c2C)c1 | -12.8% |
| COc1ccc(N2CCN(S(=O)(=O)CCNC(=O)COc3ccccc3OC)CC2)cc1 | -1.02% |
| CCCCOP(=O)(c1ccc(N(C)C)cc1)C(O)c1ccc(N(C)C)cc1 (centres unmarked) | -5.3% |
| Cc1ccc(N2C(S)=C(C#N)C(=O)NC2c2cccs2)cc1 (centres unmarked) | 15.2% |
| COc1cccc(O)c1CN1CCC(C(=O)Nc2ccc(Oc3cccnc3)cc2)CC1 | -47.4% |
